Compound activity deposited in PubChem BioAssay by several laboratories.
In the library only some 27% were active in any assay of this set; here they are far more common.
CYP2C9 inh: human CYP2C9 inhibition. P11712. CYP2C9 Supersomes, luciferin-H conversion, luminescence. inhibition, % at 5 µM. 96,000 compounds, 20% hits;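 active means blocking of liver enzyme CYP2C9 beyond about 50% at 5 µM, limit read from the data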
sEH inh: inhibitors of human soluble epoxide hydrolase. P34913. recombinant human sEH enzymatic activity assay. inhibition, % at 2 µM. 91,000 compounds, 0.34% hits; in the data active means inhibition above about 80%
Target sequence (P34913 whole entry, looked up): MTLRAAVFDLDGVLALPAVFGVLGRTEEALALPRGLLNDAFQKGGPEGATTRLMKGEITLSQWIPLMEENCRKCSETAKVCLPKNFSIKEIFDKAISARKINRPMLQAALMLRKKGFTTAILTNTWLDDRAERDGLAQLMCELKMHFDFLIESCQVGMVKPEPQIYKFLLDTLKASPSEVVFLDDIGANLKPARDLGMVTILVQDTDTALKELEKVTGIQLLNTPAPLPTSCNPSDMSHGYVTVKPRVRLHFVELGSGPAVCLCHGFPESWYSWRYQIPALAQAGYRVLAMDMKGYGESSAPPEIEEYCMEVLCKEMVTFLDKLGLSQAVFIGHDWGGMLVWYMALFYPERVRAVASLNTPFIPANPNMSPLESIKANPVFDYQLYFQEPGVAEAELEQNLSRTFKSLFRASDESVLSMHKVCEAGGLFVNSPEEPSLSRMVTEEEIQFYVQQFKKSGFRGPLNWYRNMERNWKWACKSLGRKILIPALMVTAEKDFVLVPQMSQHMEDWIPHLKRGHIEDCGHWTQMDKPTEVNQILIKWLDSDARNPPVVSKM
CYP2C9 act: increases human cytochrome P450 2C9 activity; recombinant CYP2C9, luciferin-H conversion, luminescence; active compounds read high; factor 1 = untreated enzyme, 0 = blocked; activation factor at 5 µM; 96,000 compounds, 1.4% hits;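 active means activation factor of 2 or more for CYP2C9 at a 5 µM dose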
sEH act: soluble epoxide hydrolase (human) activation. AID 717. activation, % at 2 µM. purified human sEH enzymatic activity, activator screen. 91,000 compounds, 0.04% hits; in the data active means activation above about 37%
CYP2C19 inhib: inhibitors of human CYP2C19; AID 778; 96,000 compounds, 21% hits; CYP2C19 Supersomes, luciferin-H EGE luminescence, 30 min; inhibition, % at 5 µM; P33261;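 active means CYP2C19 inhibition above a set limit at 5 µM in the primary screen, cut at about 50% in these data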
CYP2C19 activ: cytochrome P450 2C19 (human) activation; P33261; recombinant CYP2C19, luciferin-H EGE luminescence; active compounds read high; 0 = fully inhibited enzyme, 1 = untreated enzyme; activation factor at 5 µM; 96,000 tested, under 10 active; AID 1025;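 active means activation factor of at least 2 at 5 µM in the primary screen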
Hits are given with their value; i = inactive; nt = no result given.

SMILES	CYP2C9 inh	sEH inh	CYP2C9 act	sEH act	CYP2C19 inhib	CYP2C19 activ
Cc1cccc(C)c1NC(=O)c1c(C)nn(-c2ccccc2)c1Cl	i	i	i	i	51	i
COc1cccc(CNC(=O)C2CCC(CNS(=O)(=O)c3cccc4nsnc34)CC2)c1 (stereo unspecified)	i	80	i	i	i	i
CC(C)Cn1c(N)c(C(=O)COC(=O)c2ccncc2)c(=O)n(C)c1=O	53	i	i	i	i	i
CN(C)S(=O)(=O)N1CCN(S(=O)(=O)c2ccc(F)cc2)CC1	i	i	i	i	i	i
COc1cccc(NC(=S)N(CCc2nc3cc(C)c(C)cc3[nH]2)Cc2cccnc2)c1	i	i	i	i	i	i
O=C(CN(Cc1ccco1)C(=O)CCC(=O)Nc1ccccn1)NCCc1ccccc1	57.9	nt	i	nt	68.7	i
O=S(=O)(NCc1ccccc1)c1ccc(S(=O)(=O)N(Cc2ccccn2)Cc2ccco2)cc1	i	i	i	i	i	i
Cc1nc(SCc2ccccc2)c(C(F)(F)F)c(=O)[nH]1	i	nt	i	nt	i	i
O=C(c1ccccc1)N1CCN(c2ccc(NCc3ccc4c(c3)OCO4)cc2)CC1	68	i	i	i	i	i
CC1(C)Cc2ccccc2-c2nc3ccccc3c(=O)n21	i	i	i	i	i	i
CN(CC(CC(=O)Nc1nncs1)c1ccccc1)S(=O)(=O)c1ccc(Br)cc1 (stereo unspecified)	56.6	i	i	i	94.5	i
CC(C)(C)NC(=O)COC(=O)c1nsc(Cl)c1Cl	nt	i	nt	i	nt	nt
CCCC1(C)Nc2ccccc2-c2nc3ccccc3n21 (stereo unspecified)	59	i	i	i	64	i
CCOC(=O)Nc1ccc2c(c1)N(C(=O)N1CCN(C)CC1)c1ccccc1S2	i	i	i	i	73	i
CCN(CC)C(=O)CSC1=Nc2ccccc2C2=NC(c3ccccc3)C(=O)N12 (stereo unspecified)	61	i	i	i	i	i
CCOC(=O)N1CCC(N2CC34C=CC(O3)C(C(=O)Nc3ccc(C(C)C)cc3)C4C2=O)CC1 (stereo unspecified)	75.5	i	i	i	i	i
Cc1sc2nc(CN(C(=O)NC3CCCCC3)C3CCCCC3)[nH]c(=O)c2c1C	nt	i	nt	i	nt	nt
O=C(Nc1cccc(Cl)c1Cl)c1ccncc1	68.6	i	i	i	89.8	i
O=C(C1CC(c2ccccc2O)=NO1)N1CCCCC1 (stereo unspecified)	i	i	i	i	70.3	i
CCCCCCCNC(=O)COc1ccc2c(c1)C(=O)CC(C)(C)O2	96	i	i	i	88	i
COc1ccc(S(=O)(=O)C(C#N)c2nc3ccccc3nc2N2CCCCC2)cc1 (stereo unspecified)	64.0	nt	i	nt	56.9	i
COc1ccc(NC(=O)CSc2nnc(-c3ccccn3)n2-c2ccccc2)cc1OC	i	i	i	i	i	i
CCOC(=O)c1csc(NC(=O)CSc2nnnn2CC)n1	i	i	i	i	i	i
CCOC(=O)Cn1nnnc1CN(Cc1cccs1)Cc1cc2cc(C)cc(C)c2[nH]c1=O	i	i	i	i	63	i
O=S(=O)(Nc1cccnc1Cl)c1ccc2c(c1)OCCO2	i	nt	i	nt	i	i
SMILES	CYP2C9 inh	sEH inh	CYP2C9 act	sEH act	CYP2C19 inhib	CYP2C19 activ
c1ccc(-c2nc(NC3CC3)nc(-n3ccnc3)n2)cc1	i	i	i	i	i	i
CCNc1ccc(Br)cc(C(=O)/C=C/c2ccccc2Cl)c1=O	nt	i	nt	i	nt	nt
COc1cccc(OC)c1OCCCCN1CCCC1	i	i	i	i	i	i
CCOC(=O)c1c(C)oc2c1c1c(c3ccccc32)OCN(Cc2ccccn2)C1	54	i	i	i	i	i
COc1ccccc1Nc1ncnc2ccccc12	i	i	i	i	i	i
CCOC(=O)c1[nH]c(C)c(C(=O)N2CCN(C(=O)OCC)CC2)c1CC	i	nt	i	nt	i	i
CCCCN1C(=O)C(NC(C)=O)c2cc(Br)ccc21 (stereo unspecified)	i	i	i	i	79	i
Cc1c(C(=O)NCc2cccnc2)oc2c1C(=O)CC(C)(C)C2	56.4	i	i	i	80.3	i
CCOC(=O)c1ccc(NCc2nc3ccccc3n2C)cc1	i	i	i	i	i	i
CCn1c2ccccc2c2cc(/C=N/NC(=O)c3ccccc3)ccc21	i	i	i	i	73.2	i
CCN(CC)CC(=O)Nc1ccc2c(c1)N(C(=O)CN(CC)CC)c1ccccc1CC2	70	i	i	i	i	i
COC(=O)c1ccccc1NC(=O)CN1C(=O)CSC1=O	i	nt	i	nt	i	i
O=C(CN1CCN(CC(=O)c2ccc(F)cc2)CC1)Nc1ccccc1Cl	i	i	i	i	i	i
O=C(CN1C(=O)C2CC=CCC2C1=O)Nc1nc2ccccc2[nH]1 (stereo unspecified)	i	i	i	i	i	i
Clc1ccccc1-c1nnc(-c2ccccc2Cl)o1	nt	i	nt	i	nt	nt
CCOc1ccc(C2C(C(=O)c3ccco3)=C(O)C(=O)N2Cc2cccnc2)cc1 (stereo unspecified)	i	i	i	i	i	i
CCCCOc1ccc(C(=O)NC)cc1	i	i	i	i	i	i
CN(Cc1ccccc1)S(=O)(=O)c1ccc(Cl)nc1	i	i	i	i	70	i
O=C(/C=C/c1ccccc1Cl)NCc1ccco1	i	i	2.3	i	i	i
Cc1ccccc1C(=O)N/N=C/c1ccc(OCC(=O)N2CCCCC2)cc1	i	i	i	i	i	i
CCn1c(CSCc2ccc(F)cc2)nnc1SCC(=O)N1CCN(c2ccccc2)CC1	58.1	i	i	i	80.3	i
O=C(CN1C(=O)NC2(CCCC2)C1=O)Nc1ccccc1F	i	i	2.3	i	i	i
CC(=O)c1c(C)oc2ccc(O)c(CN3CCOCC3)c12	i	i	i	i	i	i
O=S(=O)(Nc1cccnc1)c1ccc(Cl)cc1	85	i	i	i	85	i
CC(=O)c1c(N2CCN(Cc3ccc4c(c3)OCO4)CC2)nc(=S)n(-c2ccccc2)c1C	i	i	i	i	i	i
SMILES	CYP2C9 inh	sEH inh	CYP2C9 act	sEH act	CYP2C19 inhib	CYP2C19 activ
Cc1oc(=O)c(NC(=O)c2ccccc2)cc1C(=O)c1ccccc1	i	i	i	i	i	i
CCCCn1c(SCc2nc(N)nc(Nc3ccccc3C)n2)nc2ccccc2c1=O	98.7	i	i	i	87.0	i
CC1(C(=O)NC2CCCCCCC2)CCC(=O)N1Cc1cccnc1 (stereo unspecified)	i	nt	i	nt	i	i
CCOC(=O)c1ccc(NC(=O)C(C)NS(=O)(=O)c2ccc(OC)cc2)cc1 (stereo unspecified)	i	i	i	i	50	i
O=C(NC1CCCCC1)N1CCCc2ccccc21	i	nt	i	nt	52.6	i
CCCC(C(=O)NC1CCCC1)N(Cc1cccs1)C(=O)c1snc(C(N)=O)c1N (stereo unspecified)	i	nt	i	nt	i	i
COc1ccc(C2(C(=O)NC(C)C)CCCC2)cc1OC	i	i	i	i	i	i
Cc1ccc(OCCOCCn2ccnc2)c(Br)c1	87	i	i	i	99	i
CCC(CC)c1nnc(NC(=O)c2nc3nc(C)cc(C)n3n2)s1	i	i	i	i	i	i
CCCCCCC(=O)NN1CCN(C)CC1	i	i	i	i	i	i
Cc1c(C(=O)NC(C)c2ccncc2)oc2ccccc12 (stereo unspecified)	83.1	i	i	i	82.4	i
CCOC(=O)Nc1ccc2c(c1)Sc1ccccc1N2C(=O)CCN1CCOCC1	i	i	i	i	60	i
O=C1c2ccccc2NC(c2ccc(O)cc2)N1Cc1ccco1 (stereo unspecified)	60.0	i	i	i	i	i
O=C(C1CC(c2ccc(F)cc2)=NO1)N1CCc2ccccc2C1 (stereo unspecified)	i	i	i	i	62.9	i
